Data reported in PubChem BioAssay AID1851 (National Center for Advancing Translational Sciences (NCATS), 2009).
Among all 16,000 compounds or so, about 5,700 (36%) were called active. Roughly 24% stayed inconclusive and do not appear here. Calls come from the whole dose curve; as a rule, active = well fitted curve in the direction sought with a large enough effect; inconclusive = small, poorly fitted or top-dose-only effect, or effect the other way; inactive = no such curve, though single readings can be large or run the other way. Some of the results follow.

Each compound was assayed against Cytochrome P450 1A2 (Homo sapiens) (UniProt P05177) (assay: Cytochrome panel assay with activity outcomes). Details: recombinant CYP, pro-luciferin dealkylation, luminescence, p450-cyp1a2; series mostly up to 57.1 µM; activity, negative = inhibition: at the top concentration.
% is set by controls: 0 for no effect and ±100 for the full control effect.

Chain of Cytochrome P450 1A2 (Homo sapiens) (P05177 whole entry, looked up): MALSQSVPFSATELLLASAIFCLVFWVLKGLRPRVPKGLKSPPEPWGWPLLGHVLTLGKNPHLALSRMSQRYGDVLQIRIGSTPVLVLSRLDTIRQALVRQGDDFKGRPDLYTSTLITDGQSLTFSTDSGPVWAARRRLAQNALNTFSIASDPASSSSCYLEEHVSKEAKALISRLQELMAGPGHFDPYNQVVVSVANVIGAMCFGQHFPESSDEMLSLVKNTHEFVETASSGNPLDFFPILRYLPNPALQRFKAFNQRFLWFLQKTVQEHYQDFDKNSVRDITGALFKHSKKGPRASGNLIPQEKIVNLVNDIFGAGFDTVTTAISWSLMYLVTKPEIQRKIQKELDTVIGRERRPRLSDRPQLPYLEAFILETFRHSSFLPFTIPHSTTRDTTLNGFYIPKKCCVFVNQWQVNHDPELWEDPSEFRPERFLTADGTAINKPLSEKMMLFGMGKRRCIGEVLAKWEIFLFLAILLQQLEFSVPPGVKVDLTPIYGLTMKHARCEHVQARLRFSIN

AC50, active:
N#Cc1cccc(-c2cncnc2NCc2ccccc2)c1 5.01 µM, CCOC(=O)c1oc2ccccc2c1NC(=O)c1cc(OC)cc(OC)c1 0.794 µM, O=c1c(-c2ccc(F)cc2)nc2cncnc2n1C1CC1 0.158 µM, O=C(COc1ccc([N+](=O)[O-])cc1)NN=C1CCCC1 12.6 µM, FC(F)(F)c1cc(Sc2ccccc2)nc(-c2ccccn2)n1 0.891 µM, NNC(=O)c1nn(-c2ccc(Cl)cc2)ccc1=O 15.8 µM, Cc1noc(C)c1-c1nccc(-n2ccnc2)n1 0.2 µM, O=c1c(-c2cccc(F)c2)nc2cncnc2n1-c1ccccc1 10 µM, c1ccc(Cc2nnc(Sc3ccccc3)c3ccccc23)cc1 17.8 µM, COCCn1c(=O)c(-c2ccc(F)cc2)nc2cnc(N(C)C)nc21 2 µM, O=c1oc2ccccc2cc1-c1csc(NN=C2CCCCC2)n1 0.891 µM, S=c1[nH]nc(CCc2ccccc2)n1Cc1ccccc1 25.1 µM, Cc1cccc(OCCCCCn2ccnc2)c1 0.282 µM, Cc1ccc(-c2csc(N3CCC(NS(=O)(=O)c4ccc5c(c4)OCCO5)CC3)n2)cc1 5.01 µM, Cc1cc(=O)[nH]c(SCC(=O)Nc2nc3c(s2)CCCC3)n1 12.6 µM, O=S(=O)(c1ccccc1)N1CCN(c2cc(-c3ccccc3)nc3ncnn23)CC1 0.794 µM, COCCNc1ccnc(-c2cccc(NS(C)(=O)=O)c2)n1 2 µM, CN(Cc1ccco1)c1ncncc1-c1cccc(NS(C)(=O)=O)c1 15.8 µM, Cc1cc(C)n(-c2nc(SCCN(C)C)c3c4c(sc3n2)CCCC4)n1 14.1 µM, Cc1cccc2c1OCC/C2=N\NC(=O)COc1ccccc1 2.51 µM, COc1ccc2nc3oc(C(=O)NCc4cccs4)cc3cc2c1 2 µM, CC(C)C(=O)Nc1cc2c(cc1C(=O)c1ccccc1)OCCO2 14.1 µM, C/C(=N\N1CCN(C2c3ccccc3-c3ccccc32)CC1)c1ccncc1 8.91 µM, N#CCSc1nc2cc(C(=O)N3CCCC3)ccc2c(=O)n1Cc1ccccc1 15.8 µM, Cc1ncc(N=Nc2ccccc2Cl)c(-c2ccccc2)n1 0.631 µM, Cc1cc(=O)c2c(O)c(O)ccc2o1 12.6 µM, CC1=NN(C(=O)c2ccncc2)C(=O)[C@@H]1N=Nc1ccc2ccccc2c1 0.158 µM

AC50, inactive:
Cc1nnsc1SC(C)C(=O)O (stereo not drawn), O=S(=O)(O)C1CCNCC1

activity, negative = inhibition, inactive:
C=CC[C@@H]1C=C[C@H](O/N=C\[C@@H](C)[C@H](OCc2ccccc2)C(C)C)[C@H](CO)O1 9.01% [at 11.4 µM], COc1cc2c(cc1OC)C(C(=O)N1CCOCC1)C(c1cccs1)N(C)C2=O (stereo not drawn) 1.79%, COc1ccc(O)c(/C=N/NC(=O)CSc2nnc(C)n2-c2ccccc2)c1 -4.22%, COC(=O)[C@@]1(Cc2ccc(F)cc2)[C@H]2c3cc(C(=O)N4CCCC4)n(Cc4ccc(C)c(F)c4F)c3C[C@H]2CN1C(=O)c1ccccc1 -20.7%, Cc1nnsc1SCC(=O)O -5.81%, CCn1c(CCNC(=O)c2ccccc2Cl)n[nH]c1=S -1.57%, COc1cc(C)ccc1OCCOc1cc(C)ccc1Cl -29.1%, Cc1c(NC(=O)/C=C/C(=O)O)cccc1[N+](=O)[O-] -12.2%, COC(=O)[C@@H]1CC[C@H](C)[C@@H](c2ccc(C)cc2)N1C(=O)c1ccc(/C=N\O[C@@H](C)CN2CCCc3nc(C)c(C)cc32)cc1 -8.09% [at 11.4 µM], COc1ccc(-n2c(C)n[nH]c2=O)cc1 -1.01%, COc1ccc(C(=O)Nc2cccc(/C(C)=N/NC(=O)c3ccc([N+](=O)[O-])cc3)c2)cc1OC -13.8%, COCCNC(=O)c1onc(CSc2cccc(Cl)c2)c1C(=O)O -11.1%, COc1ccc(NC(=O)N2CC3(CCN(C(=O)c4ccncc4)CC3)C2)cc1 -1.73%, CC(=O)OC[C@@H]1O[C@@H](O/N=C2/C[C@@H](O)[C@@H](O)[C@@H]3[C@@H]4C(=O)N(C5CCCCC5)C(=O)[C@H]4CC[C@@H]23)[C@H](OC(C)=O)[C@H](OC(C)=O)[C@@H]1OC(C)=O 0.189% [at 11.4 µM], COC(=O)\C(C(C)=O)=C(/C=C/C=C/C=C/N(C)C)N(C)C -20.9%, CN(c1ccc(C(=O)NCc2ccccn2)cc1)S(C)(=O)=O 10.6%, Cc1cccc(C)c1NC(=O)Nc1ccc(S(N)(=O)=O)cc1 -10.8% [at 2.29 µM], O=C(/C=C/c1ccc(Cl)cc1)NCCN1CCOCC1 -28.6%, CN(C)c1ncc2nc(-c3cccc(C#N)c3)c(=O)n(CCC#N)c2n1 -20.2%, COc1ccc(C2C3=C(CC(C)(C)CC3=O)Oc3ncn(CC(C)C)c(=N)c32)cc1 (stereo not drawn) -4.33%, CC(C)Cn1cnc2c(Sc3c([N+](=O)[O-])ncn3C)nc(N)nc21 8.13% [at 2.29 µM], CC(=O)NS(=O)(=O)c1ccc(N)cc1 4.18% [at 25.6 µM], CC(C)=CCC/C(C)=C/CO/N=C1/C[C@@H](O)[C@@H](O)[C@@H]2[C@@H]3C(=O)N(C(C)(C)C)C(=O)[C@H]3CC[C@H]12 -9.03% [at 11.4 µM], CO[C@@H]1COC(=O)C/C=C\[C@@H](C)[C@@H]2C=C[C@H](O)[C@@H](COC(=O)CCC[C@H]1C)O2 1.73% [at 11.4 µM], N#C/C(=C\Nc1ccccn1)C(=O)c1ccco1 -22.9% [at 11.4 µM], O=S(=O)(c1ccccc1)N1CCC2(CC1)CN(C(c1ccccc1)c1ccccc1)C2 2.71%, CN1CCN(S(=O)(=O)c2ccc3[nH]cc(C(=O)O)c(=O)c3c2)CC1 6.2%, CCCCCCN1C=CC(=C/C=C(\C#N)C(=O)OCC)C=C1 -22.3%, COc1ccc2c(c1)CCC1C2CC[C@]2(C)[C@H](NCCCCCCN3C(=O)C=CC3=O)CC[C@@H]12 (stereo partly drawn) -3.41%
